# According to ChEMBL document CHEMBL3988442, “University of Dundee, Small-Polar-MMV Screening Library” (2021):
# The campaign covered roughly 48,000 compounds. About 13,000 (27%) showed an effect of 50% or more. This is one part of the list.
# Tested on: Wolbachia pipientis
# Assay: Anti-Wolbachia Cell-Based Screen
# Assay type: functional
# Parameters: scale not given: in the data most compounds retested in dose-response had high values
# Settings: 5 µM
row,Compound,Percent Effect
1,CN(Cc1n[nH]c(=O)n1CCc1ccccc1F)S(C)(=O)=O,-6.047%
2,CN1CC2(CCN(Cc3cccnc3)CC2)c2cc(F)ccc21,3.699%
3,O=C(c1ccc2c(c1)[nH]c(=O)n2[C@H]1CC[C@H](O)CC1)N1CCOCC1,1.877%
4,O=C(CNC(=O)C1CC1)NCC(F)(F)F,-16.51%
5,COc1cc2nc3n(c(=O)c2cc1OC)CCN(C)CC3,-3.498%
6,O=C(O)C(F)(F)F.O=C(O)C(F)(F)F.O=C(O)c1c(-c2cncnc2)ncc2c1CCN(Cc1ccco1)C2,112.5%
7,Cc1cc(=O)c2ccccc2n1CC1CCCN(C)C1 (centres undefined),-3.698%
8,O=C(c1ccnnc1)N1CC[C@@H](O)[C@@H]1Cc1ccccc1,101.5%
9,CCn1cc(S(=O)(=O)NCC(c2ccccc2)N2CCOCC2)c(C)n1 (centres undefined),72.63%
10,CN(Cc1cccc(OCCO)c1)Cc1cccc2ncccc12,95.97%
11,Cc1ncccc1NC(=O)C1=NOC2(CCN(Cc3nccs3)C2)C1 (centres undefined),10.83%
12,CC[C@@]1(O)CCN(CCCOc2ccc(C(N)=O)cc2)C[C@H]1O,95.4%
13,CC[C@@H]1N(Cc2ccc(C)s2)CCC[C@]12CCC(=O)N2C.O=C(O)C(F)(F)F,100.7%
14,O=S1(=O)CCC(S(=O)(=O)c2cccc(S(=O)(=O)N3CCCC3)c2)C1 (centres undefined),102.5%
15,COCc1nc2n(n1)CCCC2Nc1nc(C)ns1 (centres undefined),-20.01%
16,CC(NC(=O)N1CCc2ccccc2C1)c1nncn1C (centres undefined),-2.02%
17,Cc1cnn(CC(=O)N2CCC(c3ccn4nccc4n3)CC2)c1,130%
18,O=C(O)C(F)(F)F.c1cnc(N2CCO[C@H]3CN(Cc4csnn4)C[C@H]32)cn1,6.84%
19,CCN1C(=O)C2(CCCCC2)NC1c1cc(C#N)n(C)c1C (centres undefined),8.458%
20,COCCN1Cc2ccnn2CC(COCc2cccnc2)C1 (centres undefined),-11.51%
21,O=C1NCc2ccccc2CC12CCCN(Cc1ccsc1)C2 (centres undefined),112.5%
22,Cc1cccc(-c2noc([C@@H]3C[C@@H](O)CN3CC3CCCCC3)n2)c1,5.786%
23,O=C(O)C(F)(F)F.O=S(=O)(NC1CCC12CCN(CC1CCOCC1)CC2)c1ccccc1 (centres undefined),-4.51%
24,CCOc1ccc(NC(=O)c2ccc(C#N)cc2C)cc1CO,-12.77%
25,CC(C)CCN1CCc2[nH]nc(C(=O)N3CCCC3C)c2C1.O=C(O)C(F)(F)F (centres undefined),-10.1%

row,Compound,Percent Effect
1,CCSCCC(C)N(C)C(=O)c1ccc2nncn2c1 (centres undefined),5.422%
2,COc1cc(Oc2ccc(C(F)(F)F)cn2)ccc1CN1CCCC1,2.757%
3,Cc1cncc(C(=O)N2CCCC3(CCCN3S(C)(=O)=O)C2)c1 (centres undefined),-8.185%
4,CN1CCN(C2CCN(c3ccnc(-c4ccccc4)n3)CC2)C1=O,9.74%
5,COC(=O)[C@@H]1Cc2ncn(C(C)C)c2CN1S(=O)(=O)Cc1ccccc1,1.678%
6,Fc1ccc(CN2CCO[C@H]3[C@H](OCC4CCCC4)CC[C@@H]32)cc1.O=C(O)C(F)(F)F,109%
7,Cc1cc(CN(C)Cc2csc(-c3ccc(C(C)C)cc3)n2)no1,-4.334%
8,COCCc1ncc(CN2CCC3(CCCN(CC4CC4)C3)C2)cn1 (centres undefined),106.1%
9,CN(C)CC1CN(c2ncnc3[nH]ccc23)CCO1 (centres undefined),4.502%
10,CC(C)(C)C(=O)N1C[C@@H]2COC[C@]2(c2nnc(C3CC3)o2)C1,1.473%
11,CO[C@H]1C[C@@H]2CN(C(=O)c3ccc(C)s3)C[C@@H]2C1,128.5%
12,O=C(Cc1csc(N2CCNC2=O)n1)NC1(c2ccccc2)CCC1,3.065%
13,COC(CNC(=O)c1ccc[nH]1)c1cccc(Cl)c1 (centres undefined),-25.79%
14,CS(=O)(=O)Cc1ccc(NC(=O)c2cccnc2)cc1F,11.8%
15,Cc1cc(C)n(-c2cncc(N3CCC(C(=O)N(C)C)CC3)n2)n1,-4.811%
16,CC1CN(CC(=O)NC2CCCC2)CCN1c1ccc2nncn2n1 (centres undefined),1.075%
17,O=C(c1c2c(NCC3CC3)ncnc2n2ccccc12)N1CCOCC1,2.912%
18,COCCN(CCC#N)S(=O)(=O)c1ccc(F)cc1F,3.199%
19,Cc1cc(C(=O)N2CCc3ncnc(-c4cnn(C)c4)c3CC2)no1,110.1%
20,O=C(c1ccc(-n2cccn2)cc1Cl)N1CCCC(O)(CO)C1 (centres undefined),-12.88%
21,COc1ccc(OC)c(CCNC(=O)NC(C)Cn2ccnc2)c1 (centres undefined),-5.904%
22,CC(C)(C)c1nccc(N2CCC(OCCN3CCCCC3)C2)n1 (centres undefined),4.599%
23,COCCCNC(=O)Nc1cccc2ncccc12,3.143%
24,O=C(NCCc1c[nH]cn1)c1ccc2c(c1)C(=O)N(C1CC1)C2=O,25.9%
